Assay results: PubChem BioAssay (NCATS)
A number with no mark means an inactive call. Records with an inconclusive call do not appear. A call without a number means that no potency is given here. Calls of active or inactive are those of the source. Unless noted, calls come from the whole dose curve; as a rule, active = well fitted curve in the direction sought with a large enough effect; inconclusive = small, poorly fitted or top-dose-only effect, or another doubt; inactive = no such curve, though single readings can be large; an effect the other way counts as inactive or inconclusive.

Tests used:
[1] = biological target: Cytochrome P450 2C9 (Homo sapiens) (UniProt P11712); assay: qHTS Assay for Inhibitors and Substrates of Cytochrome P450 2C9 (AID 883); note: nearly all actives have a fitted effect of over 60% in size; note: potency is the fitted concentration of half-maximal effect
Chain of Cytochrome P450 2C9 (Homo sapiens) (P11712 whole entry, looked up): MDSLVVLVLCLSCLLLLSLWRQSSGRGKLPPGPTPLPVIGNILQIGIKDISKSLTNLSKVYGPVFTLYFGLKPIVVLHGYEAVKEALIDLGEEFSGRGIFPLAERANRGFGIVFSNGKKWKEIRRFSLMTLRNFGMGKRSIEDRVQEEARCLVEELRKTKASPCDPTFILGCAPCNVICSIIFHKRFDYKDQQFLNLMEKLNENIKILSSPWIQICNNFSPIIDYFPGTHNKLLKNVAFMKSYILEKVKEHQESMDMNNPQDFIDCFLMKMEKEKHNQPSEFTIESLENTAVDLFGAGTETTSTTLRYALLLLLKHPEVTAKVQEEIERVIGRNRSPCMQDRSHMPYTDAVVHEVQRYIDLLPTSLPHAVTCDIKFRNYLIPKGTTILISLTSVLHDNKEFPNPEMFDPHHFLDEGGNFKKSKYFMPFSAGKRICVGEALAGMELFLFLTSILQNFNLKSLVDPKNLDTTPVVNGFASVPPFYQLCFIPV
In short: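 A luminogenic readout tracked human CYP2C9 (10nM) converting deoxyluciferin (100uM, at KM) in 25mM KPO4 during 60 min at 37C with regenerated NADPH. Values normalized to 57uM sulphaphenazole as complete inhibition.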

[2] = Primary qHTS for inhibitors of nuclear receptor binding SET domain protein 2 (NSD2) in an isogenic RCH-ACV NSD2 p.E1099K mutant (9B) (AID 1645876); note: potency is the fitted concentration of half-maximal effect; nearly all actives have a fitted effect of over 70% in size
[3] = Primary qHTS for inhibitors of nuclear receptor binding SET domain protein 2 (NSD2) in an RCH-ACV wild type WT cells (2C) (AID 1645877); note: potency is the fitted concentration of half-maximal effect; nearly all actives have a fitted effect of over 70% in size
[4] = biological target: Glutathione peroxidase 1 (Homo sapiens) (UniProt P07203); assay: Primary qHTS Assay for Inhibitors of Recombinant Selenoprotein Glutathione Peroxidase 1 (GPX1) (AID 1845191); note: nearly all actives have a fitted effect of over 65% in size
Chain of Glutathione peroxidase 1 (Homo sapiens) (P07203 whole entry, looked up): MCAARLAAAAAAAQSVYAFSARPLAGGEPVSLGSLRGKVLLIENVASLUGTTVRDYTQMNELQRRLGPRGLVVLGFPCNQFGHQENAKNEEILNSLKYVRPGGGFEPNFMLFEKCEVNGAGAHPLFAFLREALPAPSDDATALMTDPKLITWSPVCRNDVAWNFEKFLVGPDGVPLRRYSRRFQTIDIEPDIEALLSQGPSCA
In short: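 Recombinant GPX1 (10 nM final) was preincubated with compound for 30 min at room temperature, then reacted with 1 mM GSH, 0.5 mM CHP, 0.5 mM NADPH and 100 nM glutathione reductase; NADPH fluorescence (340/450 nm) was read at 0 and 15 min.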

[5] = biological target: Cytochrome P450 2D6 (Homo sapiens) (UniProt P10635); assay: Cytochrome P450 family 2 subfamily D member 6 (CYP2D6) small molecule antagonists: luciferase biochemical (cell-free) qHTS assay (AID 1645840; active = well fitted curve in the direction sought with a large enough effect in the repeat runs; an effect the other way counts as inactive or inconclusive; note: nearly all actives have a fitted effect of over 55% in size; note: potency is the fitted concentration of half-maximal effect)
Chain of Cytochrome P450 2D6 (Homo sapiens) (P10635 whole entry, looked up): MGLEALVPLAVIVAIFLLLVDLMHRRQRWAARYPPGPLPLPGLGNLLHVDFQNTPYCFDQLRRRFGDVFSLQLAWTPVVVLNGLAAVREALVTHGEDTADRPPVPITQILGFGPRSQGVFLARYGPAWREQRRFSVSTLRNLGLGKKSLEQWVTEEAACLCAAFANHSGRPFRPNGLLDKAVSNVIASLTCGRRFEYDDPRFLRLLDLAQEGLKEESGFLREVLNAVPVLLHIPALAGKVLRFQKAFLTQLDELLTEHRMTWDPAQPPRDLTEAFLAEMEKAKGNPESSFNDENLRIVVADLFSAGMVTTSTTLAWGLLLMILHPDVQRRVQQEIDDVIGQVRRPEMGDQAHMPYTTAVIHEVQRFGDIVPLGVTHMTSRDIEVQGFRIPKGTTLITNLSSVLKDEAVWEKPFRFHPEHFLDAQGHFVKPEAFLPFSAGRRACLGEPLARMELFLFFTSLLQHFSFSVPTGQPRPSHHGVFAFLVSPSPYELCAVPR
In short: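 P450-Glo luminescent screen: recombinant CYP2D6 enzyme–proluciferin substrate mix preincubated with compound 10 min at room temperature, then NADPH regeneration added for 1 h at room temperature. Detection reagent added for 20 min; luciferin light read as relative luminescence units.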

[6] = biological target: Cytochrome P450 2C9 (Homo sapiens) (UniProt P11712); assay: Cytochrome P450 family 2 subfamily C member 9 (CYP2C9) small molecule antagonists: luciferase biochemical (cell-free) qHTS assay (AID 1645842; active = well fitted curve in the direction sought with a large enough effect in the repeat runs; an effect the other way counts as inactive or inconclusive; note: nearly all actives have a fitted effect of over 55% in size)
In short: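 Luminescence, after 20 min with luciferin detection reagent, reflected CYP2C9 turnover during a 1 h NADPH-driven reaction at 37C. Enzyme-substrate mix contained 0.4% bovine serum albumin and was preincubated with compound 10 min at room temperature.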

[7] = Confirmation and Secondary Assay for Modulators of Hemoglobin Beta Chain Splicing at IVS2 654 locus (AID 910);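 note: per-well total GFP intensity by laser scanning cytometry after 2-day treatment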
In short: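 HeLa cells stably carrying EGFP interrupted by mutant beta-globin IVS2-654 intron (CMV-driven) were treated with compound for 2 days at 37C; corrected splicing was scored as total peak GFP intensity per well (488 nm excitation, 500-520 nm emission).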

[8] = Confirmation and Secondary Assay for Modulators of Hemoglobin Beta Chain Splicing at IVS2 705 locus (AID 930);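 note: HeLa cells stably expressing the EGFP-705 splicing reporter; GFP fluorescence per well restored by corrected splicing of the IVS2-705 intron in EGFP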
In short: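 Fluorescence gain (488 nm laser, 500-520 nm PMT) reflects restored correct splicing of a mutant IVS2-705 intron inside EGFP in stably transfected HeLa cells after 2-day compound treatment.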

[9] = qHTS profiling for inhibitors of Plasmodium falciparum proliferation (AID 504749); note: nearly all actives have a fitted effect of over 60% in size; details: P. falciparum in erythrocytes, SYBR Green DNA, 72 h, at 12.8 µM (top of the series)
In short: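 P. falciparum-infected erythrocytes (0.3% parasitemia, 2.5% hematocrit final) were exposed to compounds for 72 h at 37 C in 5% CO2, then lysed with SYBR Green buffer overnight at room temperature; parasite DNA fluorescence was normalized to artemisinin and DMSO controls.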

[10] = biological target: Guanine nucleotide-binding protein G(i) subunit alpha-1 (Homo sapiens) (UniProt P63096); assay: qHTS Assay for Inhibitors of RGS12 GoLoco Motif Activity (Green Fluorophore) (AID 879);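 note: negative values mean loss of peptide binding seen as reduced polarization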
Chain of Guanine nucleotide-binding protein G(i) subunit alpha-1 (Homo sapiens) (P63096 whole entry, looked up): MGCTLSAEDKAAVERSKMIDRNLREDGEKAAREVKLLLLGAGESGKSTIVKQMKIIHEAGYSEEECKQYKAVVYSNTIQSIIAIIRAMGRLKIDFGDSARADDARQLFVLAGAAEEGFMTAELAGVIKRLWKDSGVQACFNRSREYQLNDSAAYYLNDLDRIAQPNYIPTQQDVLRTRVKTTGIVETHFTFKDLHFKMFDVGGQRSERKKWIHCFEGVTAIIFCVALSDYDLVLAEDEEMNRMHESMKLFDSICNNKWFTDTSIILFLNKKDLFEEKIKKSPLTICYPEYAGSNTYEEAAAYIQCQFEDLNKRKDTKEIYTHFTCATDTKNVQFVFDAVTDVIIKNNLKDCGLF
In short: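 Fluorescence polarization assay: 50 nM Gαi1 with 10 nM FITC-labeled RGS12 GoLoco peptide in 10 mM Tris pH 7.5, 150 mM NaCl, 0.1 mM GDP, 0.05% NP40, 10 min at room temperature with compound.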

[11] = biological target: Pyruvate kinase (Leishmania mexicana) (UniProt Q27686); assay: qHTS Validation Assay for Inhibitors of Leishmania Mexicana Pyruvate Kinase (AID 945)
Chain of Pyruvate kinase (Leishmania mexicana) (Q27686 2-499 E452W): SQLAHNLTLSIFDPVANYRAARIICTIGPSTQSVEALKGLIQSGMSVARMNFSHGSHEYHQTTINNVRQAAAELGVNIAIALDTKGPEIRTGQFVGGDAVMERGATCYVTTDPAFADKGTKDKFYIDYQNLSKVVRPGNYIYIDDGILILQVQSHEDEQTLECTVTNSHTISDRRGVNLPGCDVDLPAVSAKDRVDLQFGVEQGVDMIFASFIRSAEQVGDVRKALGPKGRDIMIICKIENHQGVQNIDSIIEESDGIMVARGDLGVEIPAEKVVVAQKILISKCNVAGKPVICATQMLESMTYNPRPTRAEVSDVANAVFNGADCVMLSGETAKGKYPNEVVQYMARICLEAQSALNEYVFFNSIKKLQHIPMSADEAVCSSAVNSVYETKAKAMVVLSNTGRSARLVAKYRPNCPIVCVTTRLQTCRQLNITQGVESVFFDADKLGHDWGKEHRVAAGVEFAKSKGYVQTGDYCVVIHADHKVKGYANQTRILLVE
In short: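 Compounds are tested as eight-point concentration series. Reactions contain 0.2 nM LmPYK E451W, 0.5 mM PEP, 0.1 mM ADP, 7 mM MgCl2 and 50 mM KCl at pH 7.2, run 1 h at room temperature, then read by PKLight luminescence.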

[12] = biological target: Pyruvate kinase PKM (Homo sapiens) (UniProt P14618); assay: qHTS Assay for Activators of Human Muscle Pyruvate Kinase (AID 954; active = well fitted curve in the direction sought with a large enough effect, not every such curve was filed as active)
Chain of Pyruvate kinase PKM (Homo sapiens) (P14618 whole entry, looked up): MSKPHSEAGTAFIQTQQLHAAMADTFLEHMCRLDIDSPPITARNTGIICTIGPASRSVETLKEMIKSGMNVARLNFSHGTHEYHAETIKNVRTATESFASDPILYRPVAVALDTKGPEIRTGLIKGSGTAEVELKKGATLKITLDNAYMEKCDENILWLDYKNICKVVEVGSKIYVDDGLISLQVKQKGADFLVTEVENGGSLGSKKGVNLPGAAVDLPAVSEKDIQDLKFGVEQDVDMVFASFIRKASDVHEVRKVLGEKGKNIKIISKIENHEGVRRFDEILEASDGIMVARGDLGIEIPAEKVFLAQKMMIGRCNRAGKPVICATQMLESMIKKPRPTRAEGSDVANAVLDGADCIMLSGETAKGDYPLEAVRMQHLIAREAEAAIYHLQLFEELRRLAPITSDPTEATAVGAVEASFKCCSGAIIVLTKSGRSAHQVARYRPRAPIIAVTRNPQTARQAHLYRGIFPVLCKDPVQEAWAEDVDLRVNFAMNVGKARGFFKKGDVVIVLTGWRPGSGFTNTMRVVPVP
In short: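 Reaction: 0.1 nM purified PKM2 with 0.5 mM phosphoenolpyruvate and 0.1 mM ADP, room temperature, 1 h. Readout: luciferase-based ATP luminescence after stop reagent. Activators judged against a 0.3 nM enzyme column.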

[13] = biological target: Alpha-galactosidase A (Homo sapiens) (UniProt P06280); assay: Counterscreen for Glucocerebrosidase Inhibitors: qHTS Assay for Human alpha-Galactosidase at pH 4.5 (AID 992)
Chain of Alpha-galactosidase A (Homo sapiens) (P06280 whole entry, looked up): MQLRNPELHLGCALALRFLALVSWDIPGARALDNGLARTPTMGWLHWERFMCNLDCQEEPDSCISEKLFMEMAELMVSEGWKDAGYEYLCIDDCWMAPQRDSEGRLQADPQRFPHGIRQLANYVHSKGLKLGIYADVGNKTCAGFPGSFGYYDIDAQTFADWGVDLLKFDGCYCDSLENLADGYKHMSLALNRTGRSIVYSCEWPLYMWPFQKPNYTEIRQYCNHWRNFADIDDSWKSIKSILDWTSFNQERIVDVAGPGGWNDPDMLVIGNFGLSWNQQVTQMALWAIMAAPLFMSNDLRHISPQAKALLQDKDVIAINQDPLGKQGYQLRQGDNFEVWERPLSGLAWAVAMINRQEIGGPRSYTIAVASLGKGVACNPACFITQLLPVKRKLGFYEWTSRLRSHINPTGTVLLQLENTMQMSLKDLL
In short: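 Concentration-response curves (0.7 nM to 77 uM final) were modeled with the Hill equation to give AC50. Reactions: 2 nM enzyme, 80 uM fluorogenic alpha-galactoside, pH 4.5 citric acid buffer, 20 min, room temperature.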

[14] = biological target: alpha-glucosidase (Oryza sativa, rice) (UniProt Q653V4); assay: Counterscreen for Glucocerebrosidase Inhibitors: qHTS Assay for Rice alpha-Glucosidase at pH 5.0 (AID 997)
In short: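 Rice alpha-glucosidase (4 nM final) with 400 uM 4-methylumbelliferyl-alpha-D-glucopyranoside in citrate buffer pH 5.0, 20 min at room temperature, stopped at pH 10; fluorescence 365/440 nm, compounds 0.7 nM–77 uM, AC50 from Hill fits.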

[15] = biological target: DNA repair nuclease/redox regulator APEX1 (Homo sapiens) (UniProt P27695); assay: qHTS Validation Assay for Inhibitors of the Human Apurinic/apyrimidinic Endonuclease 1 (APE1) (AID 1705;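 note: TAMRA fluorescence gain over two minutes as APE1 cuts a quenched THF abasic duplex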)
Chain of DNA repair nuclease/redox regulator APEX1 (Homo sapiens) (P27695 whole entry, looked up): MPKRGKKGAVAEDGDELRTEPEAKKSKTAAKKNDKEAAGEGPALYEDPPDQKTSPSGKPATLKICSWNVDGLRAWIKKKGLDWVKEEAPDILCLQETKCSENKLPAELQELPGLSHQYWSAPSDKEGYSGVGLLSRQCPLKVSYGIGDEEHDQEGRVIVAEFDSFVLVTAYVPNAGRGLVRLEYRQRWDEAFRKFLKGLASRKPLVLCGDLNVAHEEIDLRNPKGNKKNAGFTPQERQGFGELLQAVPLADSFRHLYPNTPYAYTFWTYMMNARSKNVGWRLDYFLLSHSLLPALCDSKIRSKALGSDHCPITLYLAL
In short: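 Activity read as rising fluorescence (598 nm emission, 525 nm excitation) from incision of a TAMRA/BHQ-2 duplex carrying a THF abasic site (50 nM). Compound and enzyme sat 15 min at RT before substrate start; signal change between first and third 60-s reads.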

[16] = biological target: ATP-dependent DNA helicase Q1 (Homo sapiens) (UniProt P46063); assay: qHTS Validation Assay for Inhibitors of RecQ-Like Dna Helicase 1 (RECQ1) (AID 2353)
Chain of ATP-dependent DNA helicase Q1 (Homo sapiens) (P46063 whole entry, looked up): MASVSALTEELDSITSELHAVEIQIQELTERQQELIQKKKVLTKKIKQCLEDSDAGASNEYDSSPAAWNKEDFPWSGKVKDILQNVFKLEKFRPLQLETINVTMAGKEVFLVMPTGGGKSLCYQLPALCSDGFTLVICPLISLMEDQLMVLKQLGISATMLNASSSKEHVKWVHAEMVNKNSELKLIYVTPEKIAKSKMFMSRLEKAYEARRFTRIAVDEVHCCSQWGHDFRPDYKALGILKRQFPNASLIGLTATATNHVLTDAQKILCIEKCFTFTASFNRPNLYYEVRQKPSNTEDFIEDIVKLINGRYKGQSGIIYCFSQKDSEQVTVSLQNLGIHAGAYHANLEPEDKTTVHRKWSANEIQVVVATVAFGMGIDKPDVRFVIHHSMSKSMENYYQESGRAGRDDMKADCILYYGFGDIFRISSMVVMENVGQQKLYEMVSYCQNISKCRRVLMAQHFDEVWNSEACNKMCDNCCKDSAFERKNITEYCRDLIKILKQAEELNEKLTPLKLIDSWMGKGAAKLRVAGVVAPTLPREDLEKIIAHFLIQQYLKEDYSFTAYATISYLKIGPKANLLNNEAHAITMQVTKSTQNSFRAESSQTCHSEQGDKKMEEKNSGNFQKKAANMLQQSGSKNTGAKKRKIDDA
In short: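 50 nM RECQ1T1 preincubated 15 min with compound in Tris pH 8.0 buffer with MgCl2, DTT, Tween-20 and 2.5 ug/ml poly(dI-dC); started with 200 nM TAMRA/BHQ-2 forked duplex and 2 mM ATP. Unwinding read as fluorescence (525/598 nm), two reads 2 h apart.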

[17] = Quantitative high throughput screen for delayed death inhibitors of the malarial parasite plastid, 48 hour incubation (AID 488752); note: nearly all actives have a fitted effect of over 65% in size
In short: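 One parasite generation (48 h, 37 C, 5% CO2) of luciferase-reporter P. falciparum in erythrocytes is run with test compound; decreased luminescence indicates inhibited growth.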

[18] = biological target: Rap guanine nucleotide exchange factor 4 (Homo sapiens) (UniProt Q8WZA2); assay: Confirmatory qHTS for antagonist of cAMP-regulated guanine nucleotide exchange factor 4 (EPAC2) (AID 1645885); note: nearly all actives have a fitted effect of over 25% in size; note: potency is the fitted concentration of half-maximal effect
Chain of Rap guanine nucleotide exchange factor 4 (Homo sapiens) (Q8WZA2 whole entry, looked up): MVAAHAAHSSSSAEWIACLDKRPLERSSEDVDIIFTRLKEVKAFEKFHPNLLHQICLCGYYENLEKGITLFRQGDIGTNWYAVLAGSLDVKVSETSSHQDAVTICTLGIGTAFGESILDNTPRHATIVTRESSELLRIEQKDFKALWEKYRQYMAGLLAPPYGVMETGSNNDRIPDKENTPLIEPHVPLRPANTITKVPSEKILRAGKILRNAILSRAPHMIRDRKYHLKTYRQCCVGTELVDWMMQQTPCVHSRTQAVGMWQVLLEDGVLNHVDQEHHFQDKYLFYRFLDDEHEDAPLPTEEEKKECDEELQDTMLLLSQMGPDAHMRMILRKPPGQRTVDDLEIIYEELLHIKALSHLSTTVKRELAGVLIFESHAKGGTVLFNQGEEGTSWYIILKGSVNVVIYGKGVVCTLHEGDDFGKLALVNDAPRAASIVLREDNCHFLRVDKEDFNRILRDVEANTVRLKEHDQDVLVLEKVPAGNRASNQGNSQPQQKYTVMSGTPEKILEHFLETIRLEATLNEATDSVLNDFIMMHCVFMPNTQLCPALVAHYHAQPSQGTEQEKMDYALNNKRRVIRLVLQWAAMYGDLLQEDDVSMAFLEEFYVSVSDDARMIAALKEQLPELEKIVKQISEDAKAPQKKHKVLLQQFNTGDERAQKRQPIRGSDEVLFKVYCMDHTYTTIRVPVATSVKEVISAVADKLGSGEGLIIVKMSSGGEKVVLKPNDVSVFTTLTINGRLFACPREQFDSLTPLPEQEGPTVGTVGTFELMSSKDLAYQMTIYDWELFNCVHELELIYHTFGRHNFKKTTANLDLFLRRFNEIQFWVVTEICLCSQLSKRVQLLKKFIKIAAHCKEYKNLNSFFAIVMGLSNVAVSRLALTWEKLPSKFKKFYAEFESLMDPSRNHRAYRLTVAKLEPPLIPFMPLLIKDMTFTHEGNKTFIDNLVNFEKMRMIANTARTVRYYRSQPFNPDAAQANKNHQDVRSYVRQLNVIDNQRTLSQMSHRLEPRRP

With `COc1ccccc1N1CCN(CCCCN2C(=O)CCC2=O)CC1` as the compound, how does the Potency [1] read?
The Potency was 3.98 µM (active).

Which results are given for `CC(C)(C)n1nc(-c2ccc(Cl)cc2)c2c(N)ncnc21`?
Potency [2]: 8.2 µM (active); Potency [3]: 16.4 µM (active); Potency [4]: inactive

With `O=C1CC[C@H](C(=O)O)N1` as the compound, how does the Potency [5] read?
Its Potency is “inactive”.

And the Potency [6]?
Its Potency is “inactive”.

What does the source list for `CCN(CC)CC1CCN(c2ncc3ncnc(Nc4ccc(F)c(Cl)c4)c3n2)CC1`?
Potency [2]: 9.2 µM (active); Potency [3]: 16.4 µM (active); Potency [4]: inactive

Which Potency [1] does the source give for `CSc1nc(N)c2ncn([C@H]3O[C@H](COP(=O)(O)OP(=O)(O)OP(=O)(O)O)[C@@H](O)[C@@H]3O)c2n1` here?
The Potency was “inactive”.

For `CC(C)=CCC/C(C)=C/CC/C(C)=C/CC/C(C)=C/CO`, which outcome [7] is on record?
Its outcome is “inactive”.

And the outcome [8]?
The outcome was “inactive”.

For `Cc1nccn1CC1CCC2C(C1=O)c1ccccc1N2C` (configuration not stated), which Potency [5] is on record?
The Potency was 12 µM (active).

What about the Potency [6] of the same compound?
Its Potency is “inactive”.

Which results are given for `C[C@@H](C(=O)O)c1ccc(-c2ccccc2)c(F)c1`?
outcome [7]: inactive; outcome [8]: inactive; Potency [5]: inactive; Potency [6]: inactive; activity, negative = inhibition ([9]; parasite line A): 6.83%; activity, negative = inhibition ([9]; parasite line B): 6.59%

Which results are given for `COc1ccc2c(c1)c(CC(=O)N1CCOCC1)c(C)n2C(=O)c1ccc(Cl)cc1`?
outcome [10]: inactive; Potency [11]: inactive; outcome [12]: inactive; outcome [13]: inactive; outcome [14]: inactive; Potency [15]: inactive; Potency [16]: inactive; Potency [17]: inactive

With `C[C@@H](/C=C\c1cccc(Oc2ccc(F)cc2)c1)N(O)C(N)=O` as the compound, how does the outcome [10] read?
The outcome was “inactive”.

What about the Potency [11] of the same compound?
Its Potency is “inactive”.

What about the outcome [12] of the same compound?
The outcome was “inactive”.

And the outcome [13]?
Its outcome is “inactive”.

What about the outcome [14] of the same compound?
Its outcome is “inactive”.

What about the Potency [18] of the same compound?
The Potency was 44.1 µM (active).

With `Cc1ccc(-c2nn(C(C)(C)C)c3ncnc(N)c23)cc1` as the compound, how does the Potency [2] read?
Its Potency is 7.31 µM (active).

And the Potency [3]?
The Potency was 11.6 µM (active).

What about the Potency [4] of the same compound?
The Potency was “inactive”.

With `COc1ccc2[nH]c(-c3ccccc3)c(CCNC(C)=O)c2c1` as the compound, how does the Potency [18] read?
The Potency was “inactive”.

For `NC(C(=O)O)c1cc(O)c(Cl)c(O)c1` (configuration not stated), which Potency [18] is on record?
The Potency was “inactive”.

Which results are given for `CCCCC/C=C\C/C=C\C/C=C\C/C=C\CCCC(=O)O`?
outcome [7]: inactive; outcome [8]: inactive; Potency [18]: 44.1 µM (active)
